# Compound activity: PubChem, National Center for Advancing Translational Sciences (NCATS)
# uPA generation: qHTS for Inhibitors of Cell Surface uPA Generation; cell surface uPA generation assay, qHTS; Potency, µM (highest dose often 38.3 µM), for the others: at the top dose activity change, negative = inhibition, actives largely listed as inhibitors; actives 0.31% (n = 330,000); active means well fitted inhibition curve with a large enough effect; inconclusive means small, poorly fitted or top-dose-only effect; inactive means no such curve, though single readings can be large or run the other way; tested in mouse RAW 264.7 cells; further: potency means the concentration at half of the fitted maximal effect; on the % scale 0 is the no-effect control and ±100 the full control effect; nearly all actives have a fitted effect of over 55% in size
# Chronic BCR inh: qHTS Assay to Find Inhibitors of Chronic Active B-Cell Receptor Signaling; ABC-DLBCL IkBa-CBG/CBR reporter, luminescence ratio, 4 h; AID 493014, 2011; Potency, µM (highest dose often 46.1 µM), without a hit: at the top dose activity change, negative = inhibition, actives largely listed as inhibitors; actives 0.05% (n = 340,000); active means well fitted inhibition curve with a large enough effect in the signal ratio, with a control signal flat, not every such curve was filed as active; inconclusive means small, poorly fitted or top-dose-only effect, or effect the other way, or a change in a side signal; the % refers to the signal ratio;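 further: potency means the concentration at half of the fitted maximal effect; plate controls were basal doxycycline-induced cells for no effect and cells given 10 µM MG132 for full effect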
#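 TMD8 ABC-DLBCL cells carrying doxycycline-inducible green luciferase fused to IkappaBalpha plus unfused red luciferase were exposed to compounds (up to 46 uM) for 4 hrs at 37C. Activity came from the overlap-corrected green/red luminescence ratio.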
# Vif-A3G inh: qHTS for Inhibitors of Vif-A3G Interactions: qHTS | DNA dC->dU-editing enzyme APOBEC-3G (Homo sapiens), Q9HC16 | HeLa A3G-eYFP + Vif (tagged APOBEC3G with the HIV-1 protein that degrades it), YFP fluorescence, overnight | actives 0.076% (n = 410,000) | Potency, µM (highest dose often 46.1 µM), for inactives: top-dose activity, negative = active, actives largely listed as inhibitors | AID 602310, 2012; further: potency means the concentration at half of the fitted maximal effect; on the % scale 0 is the no-effect control and ±100 the full control effect; nearly all actives have a fitted effect of over 60% in size
# Target sequence (Q9HC16 whole entry, looked up): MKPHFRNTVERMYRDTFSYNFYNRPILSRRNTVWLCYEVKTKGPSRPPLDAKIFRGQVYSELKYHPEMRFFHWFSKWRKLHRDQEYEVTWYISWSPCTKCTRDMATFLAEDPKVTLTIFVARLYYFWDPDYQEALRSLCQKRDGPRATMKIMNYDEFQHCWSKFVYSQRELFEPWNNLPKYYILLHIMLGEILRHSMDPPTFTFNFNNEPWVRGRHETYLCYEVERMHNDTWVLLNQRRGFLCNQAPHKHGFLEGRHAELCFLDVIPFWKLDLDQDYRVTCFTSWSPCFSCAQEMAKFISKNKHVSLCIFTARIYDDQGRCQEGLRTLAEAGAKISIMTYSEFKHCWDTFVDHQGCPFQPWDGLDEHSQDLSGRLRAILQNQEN
#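 Read-out is eYFP fluorescence (Ex 488/Em 500-530) from Vif-expressing HeLa A3G-eYFP cells; more signal means A3G escaped Vif-mediated degradation. Cells plated overnight, compound pinned in, incubated overnight at 37 deg C.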
# Vif-A3F inh: qHTS for Inhibitors of Vif-A3F Interactions: qHTS; Potency, µM (highest dose often 46.1 µM), for the others: at the top dose activity, negative = active; HeLa A3F-eYFP + Vif (tagged APOBEC3F with the HIV-1 protein that degrades it), YFP fluorescence increase; actives 0.2% (n = 390,000); AID 602313, 2012; further: potency means the concentration at half of the fitted maximal effect; % of control where 0% means no effect; nearly all actives have a fitted effect of over 65% in size
#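 Fluorescence increase (Ex 488/Em 500-530) after overnight compound treatment at 37 deg C flags inhibition of Vif-driven A3F-eYFP loss in stable HeLa A3F-eYFP/Vif cells seeded overnight beforehand.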
# MBNL1-CUG inh: qHTS Assay for Inhibitors of MBNL1-poly(CUG) RNA binding; actives 0.036% (n = 280,000); Potency, µM (titrated, usually from 57.5 µM), without a hit: top-dose activity change, negative = inhibition, actives largely listed as inhibitors; Muscleblind-like protein 1 (Homo sapiens), Q9NR56; AID 2675, 2010; TR-FRET MBNL1-His/biotin-(CUG)12 binding, 665/545 ratio; active means well fitted inhibition curve with a large enough effect in the signal ratio, with a control signal flat, not every such curve was filed as active; inconclusive means small, poorly fitted or top-dose-only effect, or effect the other way, or a change in a side signal; inactive means no such curve, though single readings can be large or run the other way; the % refers to the signal ratio; further: potency means the concentration at half of the fitted maximal effect; on the % scale 0 is the no-effect control and ±100 the full control effect
# Target sequence (Q9NR56 whole entry, looked up): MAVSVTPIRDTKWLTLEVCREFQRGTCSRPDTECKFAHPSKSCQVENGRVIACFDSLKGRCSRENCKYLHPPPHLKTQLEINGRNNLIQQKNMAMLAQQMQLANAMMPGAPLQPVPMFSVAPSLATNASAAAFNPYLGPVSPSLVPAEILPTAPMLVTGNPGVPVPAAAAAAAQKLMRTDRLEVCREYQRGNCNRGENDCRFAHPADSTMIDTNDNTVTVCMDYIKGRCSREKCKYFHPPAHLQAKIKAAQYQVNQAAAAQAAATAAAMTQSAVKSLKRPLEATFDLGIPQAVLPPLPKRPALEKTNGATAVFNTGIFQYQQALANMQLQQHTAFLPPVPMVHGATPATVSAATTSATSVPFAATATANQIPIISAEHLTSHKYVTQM
#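 Inhibition of protein-RNA binding appears as loss of TR-FRET between terbium anti-His antibody on MBNL1-His and streptavidin-XL665 on biotin-(CUG)12. Activity is normalized to buffer-only and uninhibited-complex controls.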
# TCR act: Activators of T cell receptors: qHTS campaign | 330,000 tested, under 10 active | Potency, µM (series often up to 9.22 µM), for the others: top-dose activation of IL-2 secretion, hits mostly activators | primary human leukocytes, anti-CD3, IL-2 HTRF, 48 h; further: % of control where 0% means no effect
#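 Using a-CD3 beads without co-stimulation, primary human leukocytes were exposed to compounds for 48 hr. An HTRF IL-2 kit measured the cytokine, with europium-to-d2 energy transfer producing emission at 665nm upon 320nm excitation.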
# An asterisk follows results filed as active; ? = inconclusive; · = no result shown; [ ] = dose if it differs, or a comment. Only some compounds are listed: those with a hit (about 0.54% of all), similar ones and a draw of the others. Unless noted, the call rests on the fitted dose curve; in most records, active means well fitted curve in the direction sought with a large enough effect; inconclusive means small, poorly fitted or top-dose-only effect, or another doubt; inactive means no such curve, though single readings can be large; an effect the other way counts as inactive or inconclusive.
SMILES,uPA generation,Chronic BCR inh,Vif-A3G inh,Vif-A3F inh,MBNL1-CUG inh,TCR act
CC1=CN2C(=N)/C(=C/c3ccc([N+](=O)[O-])o3)C(=O)N=C2S1,-5.5%,?,22.4µM*,?,?,2.8%[46.1 µM]
Cc1cccc2sc(NNC(=O)c3ccc(S(=O)(=O)N4CCc5ccccc5C4)cc3)nc12,?,-2.8%,-27.6%,-10.4%,67.5%,-2.6%
CC(C)[C@@H](CO)NC(=O)c1ccc2c3n(nc2c1)-c1ccccc1CO3,1.26µM*,?,1.2%,2.9%,?,2.2%
COCCN(CCOC)Cc1c(O)ccc2c1O/C(=C\c1ccc(C)o1)C2=O,-4.4%,-1.8%,-0.7%,25.1µM*,?,-4.3%
O=C(Nc1ccc(NC(=O)c2ccccn2)cc1)C(=O)Nc1ccc2c(c1)OCCO2,-3.1%,2.4%,-2.2%,16.1%,-5.6%,7.4%
Cc1ccc2nc(N/N=C/c3ccccc3F)nc(-c3ccccc3)c2c1,2.2%,?,-5.0%,-12.0%,-10.4%,-3.6%[46.1 µM]
O=C(Cn1nnc(-c2ccc(N3CCOCC3)cc2)n1)N1CCOCC1,4.47µM*,-0.1%,0.0%,8.1%,-5.3%,-1.7%
Cc1ccccc1NCC(=O)N=Nc1c(O)[nH]c2ccc([N+](=O)[O-])cc12,4.8%,-1.8%,5.01µM*,?,·,4.8%
Cn1nccc1NC(=O)Nc1ccccc1,3.1%,0.0%,-2.5%,3.6%,?,-5.3%
COc1cccc(C2Nc3ccc4ccccc4c3C3=C2C(=O)CCC3)c1O (stereo not given),-7.2%,1.2%,?,11.2µM*,3.3%,-4.0%
O=C(NCc1ccc(F)cc1)c1cccc2c1C(=O)c1ccc(Cl)cc1S2(=O)=O,·,-4.2%,·,·,·,·
CC(C)(C)n1ncc2c(=O)n(Cc3ccc(F)cc3F)cnc21,·,·,-3.4%,·,·,·
Cc1c(NC(=O)/C(C#N)=C/c2ccc(-c3ccc(Cl)c(Cl)c3)o2)c(=O)n(-c2ccccc2)n1C,-17.9%,3.0%,-8.1%,-2.4%,?,-1.9%[46.1 µM]
CCOC(=O)C1=C(O)c2ccccc2C(=O)/C1=C\c1ccc(C)cc1,-9.3%,?,?,25.1µM*,?,4.1%[46.1 µM]
COc1ccc(-c2ccc3c(c2)S(=O)(=O)c2cccc(C(=O)NCc4ccccc4Cl)c2C3=O)cc1OC,8.3%,?,-2.7%,5.7%,·,9.6%
CCCCN1C(=O)/C(=C2/Sc3ccccc3N2C)S/C1=N\c1ncn[nH]1,19.9%,?,-9.0%,22.4µM*,9.0%,-3.3%
Nc1cc(N)cc(N)c1,·,·,2.1%,·,·,·
Cc1ccc(N=Cc2cc(Cc3ccccc3Cl)cc([N+](=O)[O-])c2O)c(O)c1,8.91µM*,?,3.3%,-12.9%,-6.2%,-6.5%
CN(C)c1ccc(/C=c2\[nH]c(=O)/c(=C\c3ccc(N(C)C)cc3)[nH]c2=O)cc1,·,·,-0.9%,·,·,·
COc1cc2c(cc1OC)-c1nc3ccccc3c(=O)n1C(C)(C)C2,0.6%,?,-0.4%,2.3%,-8.1%,·
C#CCN(C1CCCC1)S(=O)(=O)C=C,·,·,-20.8%,·,·,·
CN(C)c1ccc(/C=C/c2ccnc3c(Cl)ccc(Cl)c23)cc1,·,·,3.55µM*,·,·,·
CC[N+](C)(C)c1ccc(/C=C/c2ccncc2)cc1,·,·,10µM*,·,·,·
Nc1c(C(=O)Nc2ccccc2F)sc2nc(-c3cccnc3)ccc12,-1.0%,?,-12.9%,-37.0%,?,-7.4%
C=C(CC)C(=O)c1ccc(OCC(=O)O)c(Cl)c1Cl,4.47µM*,?,?,6.2%,?,-1.3%
SMILES,uPA generation,Chronic BCR inh,Vif-A3G inh,Vif-A3F inh,MBNL1-CUG inh,TCR act
O=[N+]([O-])c1ccc(Nc2nc(NCCN3CCOCC3)nc(Nc3ccc(I)cc3)n2)cc1,·,·,-6.0%,·,·,·
Cc1ccc(-c2nnc3n2N=C(c2ccccc2)CS3)cc1,4.7%,?,-0.4%,-4.9%,5.8%,-5.6%[46.1 µM]
COc1ccc2c(c1)c1nc3ccccc3nc1n2Cc1ccc(OC)c(OC)c1,-12.6%,10.2%,?,25.1µM*,1.4%,-3.5%[46.1 µM]
CN(N=O)c1ccc(/C=C2\C=Cc3ccccc32)cc1,·,·,-2.3%,·,·,·
CNC(=S)NNC(=O)CCn1nc(C)c(Br)c1C,·,·,1.6%,-4.2%,12.2%,·
CCOC(=O)C1=C(Cc2ccc(Cl)cc2)C(=O)c2ccccc2C1=O,?,?,?,28.2µM*,25.9%,·
Cc1ccc(SC2=NS(=O)(=O)c3ccccc32)c(C)c1,·,·,-3.1%,·,·,·
O=C(O)Cc1sc(NC2CCCCC2)nc1-c1ccc(Cl)cc1,-8.7%,1.2%,-27.3%,25.1µM*,17.9%,3.9%
COc1cc(Nc2nc3ccccc3n3nnnc23)cc(OC)c1OC,6.1%,?,?,6.31µM*,23.1%,-1.6%
COc1ccccc1C(C)NCC(=O)c1c(C)[nH]c2ccccc12 (stereo not given),·,·,-1.2%,·,·,·
COc1cc(-c2cc(O)c(-c3ccc4ccccc4n3)c(=O)[nH]2)cc(OC)c1OC,-6.2%,·,10µM*,11.2µM*,·,-0.7%
COC(=O)C1C2CC3c4[nH]c5cc(OC)ccc5c4CCN3CC2CC(OC(=O)CC(C)=O)C1OC (stereo not given),5.0%,·,?,25.1µM*,·,-10.3%
COc1cc(NC(=O)c2ccc(Br)cc2)c(OC)cc1NC(=O)c1ccccc1,14.3%,3.1%,-2.5%,-10.6%,-5.8%,-6.8%
CNC(=O)c1c(NC(=O)c2ccc(S(=O)(=O)N(C)c3ccccc3)cc2)sc2c1CCN(C(C)C)C2,-5.4%,-0.5%,?,7.08µM*,6.3%,-2.8%
COc1ccc(NC(=O)c2sc3nc(C(F)(F)F)cc(C)c3c2N)cc1OC,·,·,-14.0%,5.62µM*,·,·
COC(=O)c1ccc([C@H]2CC(=O)O2)cc1,4.47µM*,?,-5.1%,-3.3%,1.4%,-2.4%
CN(C)c1ccc(/C=C/c2ccnc3c([N+](=O)[O-])cccc23)cc1,·,·,-11.5%,·,·,·
CCC(C)Sc1ccc(-c2nc3cc(C)ccn3c2NC2CCCCC2)cc1 (stereo not given),-17.1%,2.0%,?,11.2µM*,·,-6.3%
COc1cc([N+](=O)[O-])cc2sc(NC(C)=O)nc12,10µM*,?,-10.9%,9.0%,?,3.6%
COc1ccc(-c2ccc(CCC(=O)O)n2-c2ccccc2OC)cc1,2.24µM*,?,?,-9.0%,-0.8%,1.9%
O=C(/C=C/c1ccc(O)c(O)c1)OCCc1ccccc1,0.891µM*,·,-24.1%,?,·,-12.2%
Cc1ccc(NC(=O)c2ccc3c(c2)OCCO3)nc1,3.16µM*,?,-2.5%,1.6%,·,-2.1%
O=C(NCc1ccccc1Cl)c1ccc2c(c1)NC(=O)C(CS(=O)(=O)Cc1ccc(Cl)cc1)N2 (stereo not given),·,14.9%,-5.8%,-3.9%,·,·
COC(=O)c1sc2nc(CSc3ccc(Br)cc3)[nH]c(=O)c2c1C,16.4%,-6.4%,-4.1%,11.2µM*,-7.7%,3.4%
